# Data from PubChem BioAssay AID652117 (Broad Institute, 2013).
# Potency and affinity values are given separately. The source made the active and inactive calls.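 How the source made its calls: active means compounds whose fitted half-maximal cell-killing dose is no more than twice the top tested dose; inconclusive means flat moderate loss of cell viability, or an unreliable curve fit; inactive means the rest.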
# Test: HeLa cell cytotoxicity, dose response, cytotoxicity control, ATP luminescence, dry powder (AID 652117)
# Conditions: HeLa viability, CellTiter-Glo ATP luminescence, 48 h; series mostly up to 26 µM
row,Structure (SMILES),outcome
1,CCOC(=O)C1(CCOC)CCN(Cc2ccc(O)c(Cl)c2)CC1,inactive
2,CCOC(=O)C1CCN(C(=O)OC(C)(C)C)CC1,inactive
3,C=CCOc1ccc(CN2CCC(CCOc3ccccc3)(C(=O)N(C)CC)CC2)cc1Cl,inactive
4,CCOC(=O)C1(CCOc2ccccc2)CCN(Cc2ccc(OC)cc2)CC1,inactive
5,C=CCOc1ccc(CN2CCC(CCOc3ccccc3)(C(=O)O)CC2)cc1Cl,inactive
6,CCOC(=O)C1(CCOc2ccccc2)CCN(Cc2ccc(OC)c(Cl)c2)CC1,inactive
7,O=C(Nc1ccccc1)C1(CCOc2ccccc2)CCN(Cc2ccc(O)c(Cl)c2)CC1,inactive
8,CCOC(=O)C1(CCOC)CCCN(Cc2ccc(Cl)cc2)C1 (stereo not given),inactive
9,CCOC(=O)C1(CCOc2ccccc2)CCN(Cc2ccc(O)c(Cl)c2)CC1,inactive
10,O=C(N1CCCC1)C1(CCOc2ccccc2)CCN(Cc2ccc(O)c(Cl)c2)CC1,inactive
11,C=CCOc1ccc(CN2CCC(CCOc3ccccc3)(C(=O)N3CCCC3)CC2)cc1Cl,inactive
12,C=CCOc1ccc(CN2CCC(CCOc3ccccc3)(C(=O)NCC)CC2)cc1Cl,inactive
13,C/C1=C\C[C@H](OC(=O)c2ccc(O)cc2)/C(C)=C/[C@@H](O)C(C)(C)CCC1,inactive
14,CCNC(=O)C1(CCOc2ccccc2)CCN(Cc2ccc(O)c(Cl)c2)CC1,inactive
15,O=C(NC1CCCC1)C1(CCOc2ccccc2)CCN(Cc2ccc(O)c(Cl)c2)CC1,inactive
16,CCOC(=O)C1(CCOc2ccccc2)CCN(C(=O)c2ccc(O)c(Cl)c2)CC1,inactive
17,CCOC(=O)C1(CCOc2ccccc2)CCN(Cc2ccc3[nH]c(=O)oc3c2)CC1,inactive
18,CCOC(=O)C1(CCOc2ccccc2)CCN(C(=O)OC(C)(C)C)CC1,inactive
19,C=CCOc1ccc(CN2CCC(CCOc3ccccc3)(C(=O)OCC)CC2)cc1Cl,inactive
20,CCOC(=O)C1(Cc2cccc(OC)c2)CCN(Cc2ccc(O)c(Cl)c2)CC1,inactive
21,CCOC(=O)C1(Cc2ccccc2)CCN(Cc2ccc(O)c(Cl)c2)CC1,inactive
22,CCN(C)C(=O)C1(CCOc2ccccc2)CCN(Cc2ccc(O)c(Cl)c2)CC1,inactive
23,C=CCOc1ccc(CN2CCC(CCOc3ccccc3)(C(=O)NC3CCCC3)CC2)cc1Cl,inactive
24,C/C1=C\[C@@H](O)C(C)(C)CCCC2(C)OC2C[C@@H]1OC(=O)c1ccc(O)cc1 (stereo not given in full),inactive
25,CCOC(=O)C1(CCOc2ccccc2)CCN(Cc2ccc(O)cc2)CC1,inactive
